Most compounds without a hit are left out; they make up all but 4.1% or so of the library.
CHT allo act: allosteric activators of human choline transporter CHT | B-score at 10 µM | AID 488977 | Q9GZV3 | CHT-expressing cells, membrane potential dye, choline EC20; hits give high values; LV-AA mutant CHT in HEK293 cells | 310,000 compounds, 0.49% hits;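 active means initial fluorescence not abnormally high and integrated response B-score, plate-corrected, over 3 SD above library mean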
MEKK2 WT-MEK5: raises or lowers MEK5 binding to wildtype human MEKK2 PB1 domain. Q9Y2U5. bead flow cytometry, Alexa488-MEK5 binding to MEKK2 WT; actives lie on both sides. binding response (% of control), % at 10 µM. 290,000 compounds, 1.1% hits. AID 1531; in the data active means binding response below about 67% or above about 130%
SUMO Mot1 rescue: blocks SUMOylation pathway, rescuing yeast Mot1-301 growth | growth rescue, % at 18.8 µM | AID 2716 | S. cerevisiae Mot1-301 growth rescue, ATP luminescence, 38.5C; percent above DMSO median, 100 means doubled | 320,000 compounds, 1% hits;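 active means every valid replicate shows activation above 250% relative to neutral control wells; inactive means the rest, any valid replicate at or below 250%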;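 further: OY570 slx delta 5 strain wells were the positive control but not used for scaling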
MEKK2mut PB1 HTS: signal of MEK5 binding to mutant human MEKK2 PB1 domain; bead flow cytometry, Alexa488-MEK5 binding to MEKK2 mutant; percent response, % at 10 µM; 290,000 compounds, 0.35% hits; AID 1530; in the data active means percent response above about 24%, passing the limit was not always enough
MEKK3 PB1 HTS: modulators (inhibitors or enhancers) of MEK5 binding to human MEKK3 PB1 domain; Q99759; bead-based flow cytometry, Alexa488-MEK5 binding to MEKK3; actives lie on both sides; 0 = blocked by unlabeled MEK5, 100 = vehicle; binding response (% of control), % at 10 µM; 290,000 compounds, 1.4% hits; AID 1529;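 active means binding response more than 3 SD above or below the average of its plate-row segment, actives on both sides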;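 further: Alexa488 bead fluorescence after subtracting the streptavidin-only scavenger bead signal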
Target sequence (Q99759 whole entry, looked up, the tested form may be a part): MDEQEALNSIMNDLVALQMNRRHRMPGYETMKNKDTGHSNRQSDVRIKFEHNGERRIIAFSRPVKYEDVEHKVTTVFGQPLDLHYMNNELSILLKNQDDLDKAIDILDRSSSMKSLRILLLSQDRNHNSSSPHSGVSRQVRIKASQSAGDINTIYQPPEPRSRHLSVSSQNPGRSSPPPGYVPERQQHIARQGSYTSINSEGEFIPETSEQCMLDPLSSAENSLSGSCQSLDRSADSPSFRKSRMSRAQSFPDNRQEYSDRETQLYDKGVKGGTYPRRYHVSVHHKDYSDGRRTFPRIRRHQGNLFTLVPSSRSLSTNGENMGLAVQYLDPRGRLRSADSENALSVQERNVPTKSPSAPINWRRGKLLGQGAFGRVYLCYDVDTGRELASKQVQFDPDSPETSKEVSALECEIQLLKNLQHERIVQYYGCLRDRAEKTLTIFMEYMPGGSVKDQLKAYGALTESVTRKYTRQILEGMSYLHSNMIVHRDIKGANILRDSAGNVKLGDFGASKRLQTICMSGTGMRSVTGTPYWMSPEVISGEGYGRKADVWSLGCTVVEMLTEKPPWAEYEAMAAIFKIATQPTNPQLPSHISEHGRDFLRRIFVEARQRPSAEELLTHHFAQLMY
CHT block: human CHT choline transport inhibition. Q9GZV3. CHT-expressing cells, membrane potential dye, choline response; hits give low values. B-score at 10 µM. 310,000 compounds, 0.86% hits. AID 488975;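 active means B-score over 3 SD under the library average, and starting fluorescence ratio not unusually high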;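 further: choline stimulus applied at its EC90 after an EC20 pre-addition; B-score computed on integrated fluorescence ratio after choline addition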
Yeast Mot1 SUMO: yeast SUMO pathway inhibition in dose response. shares compounds with SUMO Mot1 rescue. S. cerevisiae Mot1-301 galactose growth, ATP luminescence, 24 h; -100 = growth of slx-deleted rescue strain. growth activity, percent, % at 42 µM. 2,300 tested, under 10 active;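 active means Signal drops as the depositor expects, and the fitted half-maximal dose is no more than ten times the top valid tested dose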;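 further: more negative values mean stronger growth rescue toward the control strain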
* marks the source's active call; other numbers are inactive results; i = inactive; . = no result shown; + = active, no number; [ ] = another dose, or the depositor's remark.

SMILES	CHT allo act	MEKK2 WT-MEK5	SUMO Mot1 rescue	MEKK2mut PB1 HTS	MEKK3 PB1 HTS	CHT block	Yeast Mot1 SUMO
Cc1ccc(C(=O)c2cc([N+](=O)[O-])ccc2N2CC(C)OC(C)C2)cc1 (stereo not drawn)	i	104.0	-10.2	3.0	107.0	i	.
Cc1ccc(C)c(NC(=S)NC(=O)c2cncc(Br)c2)c1	i	.	571.4*	.	.	i	-0.3
C[C@@]12C(=O)Nc3cc(Cl)ccc3C(=O)N1[C@H]1c3ccccc3OC[C@@H]1[C@@H]2c1ccccc1	i	.	454.3*	.	.	i	-0.5
CS(=O)(=O)c1ccc(Cl)c(NC(=O)c2ccc3ccccc3c2)c1	i	109.0	+	13.0	101.0	i	0.4
CC(=O)Nc1ccc(-n2nnnc2SCC(=O)NCc2cccs2)cc1	i	68.0	.	-17.0	73.0	i	.
CCCN(C(=O)c1cc(S(=O)(=O)N2CCCCCC2)ccc1OC)C1CCS(=O)(=O)C1 (stereo not drawn)	i	.	1.3	.	.	i	.
Cc1cccc(C)c1NS(=O)(=O)c1ccc(OCCNS(C)(=O)=O)cc1	i	107.0	654.6*	1.0	102.0	i	0.2
Nc1nc(SCc2nc3scc(-c4cccs4)c3c(=O)[nH]2)n[nH]1	i	95.0	+	-16.0	93.0	i	0.3
O=C(NCCCn1ccnc1)C1c2ccccc2Oc2ccccc21	i	96.0	74.4	-6.0	92.0	i	.
C[C@H](NC(=O)c1nc[nH]c1C(=O)NCC(=O)OCc1ccccc1)c1ccccc1	i	101.0	1.0	-9.0	100.0	i	.
CCOC(=O)N1CCN(S(=O)(=O)c2ccc(Br)s2)CC1	i	88.0	365.0*	-15.0	88.0	i	0.2
N#CC1=C(N)OC2=C(C(=O)CCC2)C12C(=O)N1CCCc3cccc2c31 (stereo not drawn)	i	101.0	6.6	4.0	100.0	i	.
O=C(CSc1nnc(CNC(=O)c2ccco2)o1)Nc1nc2ccccc2s1	i	117.0	+	0.0	121.0	i	0.8
O=C(CCc1nc2sc3c(c2c(=O)[nH]1)CCCC3)N1CCN(c2ccccc2)CC1	i	.	772.0*	.	.	i	0.5
COCCn1cc(-c2csc(N)n2)c2ccccc21	i	101.0	-12.8	1.0	100.0	i	.
O=C(c1ccncc1)N(Cc1ccccc1)Cc1nc2ccccc2c(=O)[nH]1	i	103.0	413.8*	3.0	105.0	i	0.3
COc1ccc(CN2C(=O)C(=O)N(CC(N)=O)C2=O)cc1	i	100.0	719.3*	4.0	102.0	i	0.5
Cc1nn(C)cc1C(C(=O)NC1CCCCC1)N(C(=O)Cn1nnc2ccccc21)c1ccc(F)cc1 (stereo not drawn)	i	91.0	22.8	-4.0	91.0	i	.
CCOC(=O)C1CCN(CC(O)COCc2ccccc2)CC1 (stereo not drawn)	i	100.0	554.3*	1.0	104.0	i	-0.3
CCOC(=O)N1CCN(C(=O)c2ccc3c(SCC(=O)O)c4c(nc3c2)CCC4)CC1	i	103.0	1.6	8.0	102.0	i	.
O=c1[nH]nc(Cc2ccc(-c3ccccc3Cl)o2)c2ccccc12	i	108.0	359.7*	5.0	117.0	i	0.0
CCc1ccccc1NC(=O)CCN1C(=O)c2ccccc2C1=O	i	105.0	0.3	4.0	102.0	i	.
CSCC[C@H](NC(=O)CC(C)(C)C)c1nc2ccccc2[nH]1	i	102.0	422.4*	3.0	103.0	i	0.6
O=C(CSc1nnc(CNC(=O)c2ccccc2)o1)NCc1ccco1	i	99.0	799.7*	0.0	99.0	i	0.3
COc1ccccc1NC(=O)c1ccc(-n2ccnc2)c([N+](=O)[O-])c1	i	102.0	513.2*	-2.0	103.0	i	-0.2
SMILES	CHT allo act	MEKK2 WT-MEK5	SUMO Mot1 rescue	MEKK2mut PB1 HTS	MEKK3 PB1 HTS	CHT block	Yeast Mot1 SUMO
c1cn(CCCNc2ncnc3nc[nH]c23)cn1	i	102.0	9.3	-3.0	98.0	i	.
CCC(C)(C)n1nnnc1C(c1cccnc1)N1CCC(Cc2ccccc2)CC1 (stereo not drawn)	i	115.0	593.6*	9.0	97.0	i	0.6
COc1ccc(-c2noc(CSc3nc4sc(C)c(C)c4c(=O)n3-c3ccccc3)n2)cc1OC	i	93.0	88.1	-5.0	96.0	i	.
O=C(CN1C(=O)NC2(CCOc3ccccc32)C1=O)c1ccc[nH]1 (stereo not drawn)	i	.	-15.9	.	.	i	.
O=C1N=C(N2CCN(c3ccccc3)CC2)SC1Cc1ccccc1 (stereo not drawn)	i	99.0	529.8*	0.0	102.0	i	0.3
Clc1ccc(CN(Cc2ccccc2)C(c2cccs2)c2nnnn2C2CCCC2)cc1 (stereo not drawn)	i	110.0	656.6*	3.0	112.0	i	0.6
O=S(=O)(c1cccc(C(F)(F)F)c1)N1CCN(CC(O)COCc2ccccc2)CC1 (stereo not drawn)	.	.	-26.3	.	.	.	.
COc1ccccc1CC(=O)N1CCOCC1	i	109.0	878.2*	4.0	110.0	i	-0.1
O=C(C1CCN(S(=O)(=O)N2CCC3(CC2)OCCO3)CC1)N1CCC(Cc2ccccc2)CC1	i	102.0	398.5*	5.0	103.0	i	0.5
CN1CC(=O)N2[C@H](c3ccc4c(c3)OCO4)c3[nH]c4ccccc4c3C[C@@H]2C1=O	i	105.0	24.4	2.0	99.0	i	.
CCN(CC)C(=O)C(=O)c1cccn1-c1c(Cl)cccc1C#N	i	107.0	-1.0	1.0	103.0	i	.
CN(C)c1ccc(Nc2cc(Cl)ncn2)cc1	i	94.0	12.5	-2.0	102.0	i	.
CC(C)=CC(=O)N1CCC(n2nccc2NC(=O)CCc2ccccc2)CC1	i	99.0	-13.0	0.0	102.0	i	.
NNC(=O)c1[nH]c2ccccc2c1-c1ccccc1	i	105.0	653.2*	2.0	105.0	i	-0.6
C/C=C/C(=O)N1c2ccc(C)cc2C(C)=CC1(C)C	i	84.0	962.0*	-27.0	89.0	i	0.5
O=C(CCNC(=O)c1ccccc1Cl)NCC(c1ccc(F)cc1)N1CCOCC1 (stereo not drawn)	i	.	-10.0	.	.	i	.
CC(=O)/C=C/n1c(=S)oc2ccccc21	i	93.0	420.5*	-1.0	92.0	i	-1.8
CCOc1ccc(C(=O)Nc2ccc(CN3CCOCC3)cc2)cc1Br	i	102.0	364.9*	2.0	101.0	i	0.5[21 µM]
CC1CC(c2ccccc2)NS(=O)(=O)O1 (stereo not drawn)	i	100.0	517.7*	-7.0	103.0	i	0.3
COc1ccc(CC(=O)OCC(=O)Nc2ccc(Br)cc2)cc1	i	102.0	23.9	3.0	109.0	i	.
COCCCNC(=O)C1CCN(C(=O)c2cc3sccc3n2Cc2ccc(F)cc2)CC1	i	.	-12.0	.	.	i	.

Bioassay records as filed in PubChem.
